Rows were chosen to be rich in hits. Some 19% of all compounds tested hit in one or more screens of this group.
TDP1 cell noCPT: qHTS for Inhibitors of human tyrosyl-DNA phosphodiesterase 1 (TDP1): qHTS in cells in absence of CPT. DT40 Tdp1-/- hTDP1 cells, no CPT, ATP luminescence, 48 h. Potency, µM (titrated, usually from 46.2 µM), hits mostly inhibitors. hit rate 15% among 420,000; note: nearly all actives have a fitted effect of over 55% in size
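Stably hTDP1-transfected Tdp1-null chicken DT40 cells were treated with library compounds minus camptothecin and grown for at least 48 hr at 37 °C, after which cellular ATP was quantified by luminescence.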
HT1080-NT tox: kills 2HG-producing HT-1080-NT fibrosarcoma cells. Potency, µM (top dose mostly 46.1 µM), actives largely listed as cytotoxic. HT-1080-NT fibrosarcoma viability, CellTiter-Glo ATP luminescence, 48 h. AID 686970. hit rate 1.6% among 360,000;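 note: NT is the 2HG producing partner of a matched IDH1 knockdown line; nearly all actives have a fitted effect of over 55% in size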
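Compounds were tested in concentration-response format on HT-1080-NT cells for 48 hours at 37 degrees C. Cell viability came from CellTiter-Glo luminescence; curves were classified by r2, response magnitude and activity.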
HT1080 IDH1KD tx: kills HT-1080 cells with IDH1 knockdown; HT-1080 IDH1 knockdown viability, ATP luminescence, 48 h; Potency, µM (titrated, usually from 46.1 µM), usual class: cytotoxic; hit rate 2% among 360,000; AID 686971
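Using the IDH1-knockdown HT-1080 line run in the same batch and compound series as the NT line, viability after 48 h at 37 °C was determined by CellTiter-Glo luminescence and expressed as % activity.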
DT40 TDP1 CPT: DT40-hTDP1 cell growth loss with CPT; hit rate 12% among 420,000; Potency, µM (series often up to 46.2 µM), actives largely listed as inhibitors; chicken DT40 Tdp1-/-;hTDP1 cells + 20 nM CPT, ATP luminescence, 48 h; AID 686979; note: nearly all actives have a fitted effect of over 55% in size
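Cell growth measured by CellTiter-Glo luminescence after a minimum 48 h, 37 C compound exposure with 20 nM CPT in Tdp1-knockout DT40 cells stably expressing hTDP1, seeded 400/well; qHTS titration format.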
ELG1 repair inh: blocks ELG1-dependent DNA repair in HEK293T cells; hit rate 2.3% among 330,000; HEK293T ELG1-luciferase reporter, luminescence, 16 h; DNA damage induced by 5-fluorouridine; Potency, µM (series often up to 46.1 µM), actives largely listed as inhibitors; note: nearly all actives have a fitted effect of over 55% in size
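5-Fluorouridine DNA damage + compound/DMSO, 2,000 cells/well, 16 h, 37 °C/5% CO2. ONE-Glo, 30 min RT, luminescence. Readout = decrease in reporter signal.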
IL-1B inflam inh: inhibitors of inflammasome signaling (IL-1 beta secretion); THP-1 LPS/ATP IL-1B secretion, AlphaLISA, 16 h; hits give low values; activity change, % at 57.5 µM; hit rate 4.7% among 360,000; AID 743279; in the data active = activity change below about -50%; inconclusive = mostly about -30% to -49%
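THP-1 cells pretreated 1 hr with compounds (up to 57.5 uM final), then stimulated with LPS (250 ng/mL final) plus ATP (1.25 mM final); secreted IL-1B measured by AlphaLISA after 16 hr, decreased signal indicating inhibition.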
Numbers stand for hits; - = inactive; ? = inconclusive; . = no result shown. Unless noted, calls come from the whole dose curve; as a rule, active = well fitted curve in the direction sought with a large enough effect; inconclusive = small, poorly fitted or top-dose-only effect, or another doubt; inactive = no such curve, though single readings can be large; an effect the other way counts as inactive or inconclusive.

SMILES | TDP1 cell noCPT | HT1080-NT tox | HT1080 IDH1KD tx | DT40 TDP1 CPT | ELG1 repair inh | IL-1B inflam inh
CCOC(=O)C1=Nc2ccccc2/C1=C\c1c(O)n(C)c(=O)n(C)c1=O | ? | - | - | ? | 21µM | -
Cc1nc2cc([N+](=O)[O-])ccc2c(=O)n1-c1cccc(Br)c1 | 18.4µM | - | - | ? | . | -
CC(C)CNc1c2c(nc3ccccc13)CCC2 | 18µM | - | - | ? | - | -60
CNC(=O)Oc1ccc2c(c1)[C@@]1(C)CCN(C)[C@@H]1N2C | - | . | . | - | . | .
O=C(C(=O)N1CCOCC1)c1cn(Cc2ccccc2F)c2ccccc12 | - | - | - | - | - | -
COC(=O)C1=C(c2ccc(F)cc2F)C[C@@H]2CC[C@H]1N2C(=O)N1CCC(C)CC1 | 10.3µM | - | - | 16.4µM | - | -
Cc1cc(OC(=O)c2ccco2)c2c3c(c(=O)oc2c1)CCCC3 | 10µM | - | - | 12µM | ? | -
CC1=Nc2ccccc2/C1=C/c1c(O)[nH]c(=O)[nH]c1=O | - | - | - | - | - | -
CC(C)CCOP(=O)(c1ccc(N(C)C)cc1)C(O)c1ccc(C(C)C)cc1 (configuration not stated) | 21µM | - | - | ? | - | -58
Cc1cc(OC(C)C(=O)NCc2ccncc2)c2c3c(c(=O)oc2c1)CCCC3 (configuration not stated) | ? | - | - | 23µM | - | -
Oc1ccc2c3c1O[C@H]1c4c(c5ccccc5n4Cc4ccccc4)C[C@]4(O)[C@H](C2)N(CC2CC2)CC[C@@]314 | 13.3µM | . | . | 11.9µM | . | .
CCCCCCCSc1cc(OC)c(CCN(C)C)cc1OC | ? | - | - | ? | ? | -99.5
O=C(Nc1ccc(Br)cc1)c1nn(C23CC4CC(CC(C4)C2)C3)cc1Br | 15µM | - | - | ? | - | -
CC(C)OC(=O)Cc1ccccc1 | - | - | - | - | - | -
COc1ccc(-c2nc3ccccc3c(=O)n2-c2ccc(OC)cc2)cc1 | ? | - | - | ? | - | -
Cn1nc(C(F)(F)F)c(-c2ccccc2)c1N | - | - | - | - | ? | .
C[C@H](CO)N1C[C@H](C)[C@@H](CN(C)C(=O)Oc2ccc3ccccc3c2)OCc2cnnn2CCCC1=O | ? | - | - | - | . | -
Cc1cc(C=C2C(=O)NC(=S)NC2=O)c(C)n1C1CCCC1 | ? | - | ? | 14.6µM | ? | -52.6
O=c1c2ccccc2nc(/C=C/c2ccccn2)n1-c1ccccc1 | - | - | - | - | - | ?
CS(=O)(=O)Nc1ccccc1C(=O)Nc1cc(Cl)cc(Cl)c1 | 18µM | ? | 11µM | 18µM | ? | -56
O=c1c2ccccc2nc(-c2ccccc2F)n1-c1ccccc1 | 7.31µM | - | - | ? | - | -
CCOc1ccc(S(=O)(=O)Nc2cccc(C(=O)N3CCN(c4ccccn4)CC3)c2)cc1 | 16µM | - | - | 13µM | . | -
COc1ccc(Oc2cc(NC(=O)c3nn(C)cc3[N+](=O)[O-])cc([N+](=O)[O-])c2)cc1 | - | 18.4µM | 5.17µM | - | ? | -96.2
CCCOc1ccc(C(=O)Nc2ccc(-c3cc4ccccc4oc3=O)c(C)c2)cc1 | 5.17µM | . | . | 10.3µM | . | .
O=C(Oc1c(Br)cc(Br)c2cccnc12)N1CCCCC1 | ? | - | - | 23.1µM | - | -
SMILES | TDP1 cell noCPT | HT1080-NT tox | HT1080 IDH1KD tx | DT40 TDP1 CPT | ELG1 repair inh | IL-1B inflam inh
CCOC(=O)C1=C(C)OC(N)=C(C#N)C12C(=O)N(C)c1ccccc12 (configuration not stated) | - | - | - | - | - | -
Nc1ccc(Cl)cc1N | - | . | . | ? | . | .
Nc1ccc(Cc2ccc(N)cc2)cc1 | - | - | - | - | . | -
O=C1/C(=C\c2ccccc2)C2OCC=C3CN4CCC56c7ccccc7N1C5C2C3CC46 (configuration not stated) | ? | - | - | 20.6µM | - | -
O=c1c2ccccc2nc(/C=C/c2ccc3c(c2)OCO3)n1-c1ccccc1 | 23.1µM | - | - | ? | ? | -
c1ccc(CNc2c3c(nc4ccccc24)CCC3)cc1 | 15µM | ? | ? | ? | - | -93

Source: PubChem
